Results on 26 molecules are retold here after PubChem BioAssay (NCATS).

A short description of experiment [1]: Cell Viability - BJ (AID 421).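 Further: potency means the concentration at half of the fitted maximal effect; cells exposed to compound for 40 hours at 37 °C before readout.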 To be noted: BJ fibroblast viability, qHTS. The method, boiled down: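 Normal human BJ foreskin fibroblasts, 1500/well in complete medium, treated 40 hr at 37 °C. Cellular ATP by CellTiter-Glo luminescence; normalized to DMSO and 100 uM tamoxifen, AC50 from Hill fit.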
A short description of experiment [2]: Cell Viability - Hek293 (AID 427;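 active means compounds whose dose-response curve shows a full or clear partial loss of cell viability, called from curve shape rather than a numeric limit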;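 further: potency means the concentration at half of the fitted maximal effect; cells exposed to compound for 40 hours at 37 °C before reading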). The conditions noted are these: qHTS. Put shortly:
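HEK293 cells in complete medium were exposed to compound for 40 hr at 37 °C, then cellular ATP was read by CellTiter-Glo luminescence. Data were normalized to DMSO (basal) and 100 uM tamoxifen (100% inhibition), and AC50 came from Hill fits.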

Experiment [3] can be described thus: Cell Viability - HepG2 (AID 433).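 Further: potency means the concentration at half of the fitted maximal effect; potency for ATP loss meaning cytotoxicity.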 The conditions noted are these: qHTS. Put shortly:
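HepG2 hepatocellular carcinoma cells (1500/well) were treated with compounds for 40 h at 37 °C in complete medium; intracellular ATP was read by CellTiter-Glo luminescence. Data were normalized to DMSO and 100 uM tamoxifen, and AC50 came from Hill fits.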

Experiment [4] is described as follows: Cell Viability - MRC5 (AID 434).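 Further: potency means the concentration at half of the fitted maximal effect; potency reflects cytotoxicity seen as loss of intracellular ATP.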 The conditions noted are these: MRC5 lung fibroblast viability, qHTS. The method, boiled down:
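MRC5 normal human lung fibroblasts (1500/well) were treated with compounds for 40 hr at 37 °C in complete medium, and viable cells were measured as intracellular ATP by CellTiter-Glo luminescence. AC50 came from Hill fits, normalized to DMSO and 100 uM tamoxifen.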

Experiment [5] in a line: Cell Viability - SK-N-SH (AID 435).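 Further: potency means the concentration at half of the fitted maximal effect; compound exposure lasted 40 h at 37 °C.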 The conditions noted are these: SK-N-SH neuroblastoma cell viability qHTS. Put shortly:
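SK-N-SH human neuroblastoma cells (1500/well) were exposed to compounds in complete medium for 40 h at 37 °C, and intracellular ATP was then measured by CellTiter-Glo luminescence. AC50 was taken from Hill fits, normalized to DMSO and 100 uM tamoxifen.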

Experiment [6] can be described thus: AP1 Signaling Pathway (AID 357; active means well fitted curve in either direction with a large enough effect, not every such curve was filed as active; further: on the % scale 0 is the no-effect control and ±100 the full control effect). To be noted: ME-180 AP-1-bla reporter, EGF-induced, beta-lactamase ratio, 5 h; series mostly up to 17.2 µM. Put shortly: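 ME-180 cells with beta-lactamase reporter under AP-1 response element, stimulated with EC50 EGF; compounds tested in titration series, 5 h at 37 °C. CCF4 substrate added 2.5 h at room temperature; 460/530 nm emission ratio gave %activity and AC50.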

Experiment [7] can be described thus: NFAT Signaling Pathway (AID 444; active means well fitted curve in either direction with a large enough effect, not every such curve was filed as active;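 further: carbachol stimulus at about its EC50 of 1 µM final; on the % scale 0 is the no-effect control and ±100 the full control effect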). To be noted: Jurkat NFAT-bla M1, carbachol, beta-lactamase ratio, 5 h. Put shortly:
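Jurkat cells carrying an NFAT-driven β-lactamase reporter and co-transfected muscarinic M1 receptor were treated with compound plus carbachol (1 uM final, an EC50 level) for 5 h at 37 °C. CCF4 loading followed for 1 h at RT; 460/530 nm ratio gave %activity.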

A short description of experiment [8]: Stat Signaling Pathway (AID 446; active means well fitted curve in either direction with a large enough effect, not every such curve was filed as active;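 further: ME-180 cervical cancer cells given 40 pM IL-6 alongside compound; SIE-controlled beta-lactamase reporter measured as 460/530 nm FRET emission ratio; on the % scale 0 is the no-effect control and ±100 the full control effect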). The conditions noted are these: ME-180 (cervical carcinoma) SIE beta-lactamase reporter, IL-6 stimulated, 5 h; series mostly up to 17.2 µM. The method, boiled down:
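ME-180 cells carrying a SIE-driven beta-lactamase reporter are stimulated with 40 pM IL-6 for 5 h at 37C in the presence of compound. The 460/530 nm FRET substrate ratio is read after 2.5 h at RT. Data are normalised to 300 pM IL-6 and to 125 nM JAK inhibitor controls.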

Experiment [9] has as its target Cytochrome P450 1A2 (Homo sapiens) (UniProt P05177). Briefly: p450-cyp1a2 (AID 410). Further: potency means the concentration at half of the fitted maximal effect.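 On activity change, negative = inhibition: -100% = full effect of reference inhibitor.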 The conditions noted are these: recombinant CYP1A2, luciferin-ME demethylation, luminescence; series mostly up to 57 µM. Put shortly: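 Luminescent readout of luciferin formed from Luciferin-ME by human CYP1A2; data normalized against complete inhibition by 57 uM furafylline. Enzyme 20nM, substrate 100uM at Km, 100mM KPO4 buffer, 60 min reaction at room temperature.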

In experiment [10] the target is Lysosomal acid glucosylceramidase (Homo sapiens) (UniProt P04062). Briefly: Glucocerebrosidase-p2 (AID 348; in the data active means potency below about 10 µM; further: potency means the concentration at half of the fitted maximal effect). To be noted: purified GBA, blue fluorogenic substrate, 40 min. The method, boiled down: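 Compounds titrated from 0.6 nM upwards against 0.2 nM enzyme in pH 5.9 citric acid/KH2PO4, taurocholate, tween-20; blue fluorogenic substrate 80 uM, 40 min room temperature, stopped and read Ex 365/Em 440 for AC50.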
Lysosomal acid glucosylceramidase (Homo sapiens), sequence (P04062 whole entry, looked up): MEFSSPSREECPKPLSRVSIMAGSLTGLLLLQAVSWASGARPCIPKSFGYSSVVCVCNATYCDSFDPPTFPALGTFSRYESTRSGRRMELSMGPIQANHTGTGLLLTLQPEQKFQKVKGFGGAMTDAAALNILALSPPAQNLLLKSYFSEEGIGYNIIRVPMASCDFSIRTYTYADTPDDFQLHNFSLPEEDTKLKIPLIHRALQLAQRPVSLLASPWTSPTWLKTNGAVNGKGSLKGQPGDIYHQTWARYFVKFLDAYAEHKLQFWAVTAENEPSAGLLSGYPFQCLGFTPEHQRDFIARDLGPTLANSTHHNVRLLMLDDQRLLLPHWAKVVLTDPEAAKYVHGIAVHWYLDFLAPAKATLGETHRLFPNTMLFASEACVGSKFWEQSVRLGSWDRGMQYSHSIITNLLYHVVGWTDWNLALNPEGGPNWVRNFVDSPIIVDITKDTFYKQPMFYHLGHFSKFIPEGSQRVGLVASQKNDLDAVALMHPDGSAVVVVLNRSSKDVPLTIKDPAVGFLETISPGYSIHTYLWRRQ

Values without a mark were called inactive. Records with an inconclusive call do not appear. Active and inactive are the calls of the source. Unless noted, the call rests on the fitted dose curve.

Cytochrome P450 1A2 (Homo sapiens), sequence (P05177 whole entry, looked up): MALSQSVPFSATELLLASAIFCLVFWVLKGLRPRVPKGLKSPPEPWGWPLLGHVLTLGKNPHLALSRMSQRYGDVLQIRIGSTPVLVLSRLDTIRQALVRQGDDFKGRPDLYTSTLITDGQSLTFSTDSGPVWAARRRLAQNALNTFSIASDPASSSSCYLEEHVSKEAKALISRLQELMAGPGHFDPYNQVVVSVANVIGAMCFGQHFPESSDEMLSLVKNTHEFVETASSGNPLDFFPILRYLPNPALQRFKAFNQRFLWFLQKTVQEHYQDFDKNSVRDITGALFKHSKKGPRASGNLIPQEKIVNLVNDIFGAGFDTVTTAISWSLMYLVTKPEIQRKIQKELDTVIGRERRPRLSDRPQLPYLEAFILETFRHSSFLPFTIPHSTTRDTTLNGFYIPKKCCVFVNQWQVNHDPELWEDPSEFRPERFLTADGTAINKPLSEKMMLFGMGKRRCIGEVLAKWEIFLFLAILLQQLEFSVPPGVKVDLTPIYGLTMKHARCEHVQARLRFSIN

Turning to `IC(I)I`, the Potency in experiment [1], in [2], in experiment [3], in [4] and in experiment [5] was greater than 92 µM throughout.

Consider `CCCC(=O)Nc1ncnc2c1ncn2[C@@H]1O[C@@H]2COP(=O)(O)O[C@H]2[C@H]1OC(=O)CCC`, for which the result in experiment [6] and in experiment [8] was inactive. The activity change, negative = inhibition in [7] (at 17.2 µM (top of the series)) is -26.8%.

Turning to `O=C1CSC2(CCN(CCCN3c4ccccc4Sc4ccc(Cl)cc43)CC2)N1`, the outcome in experiment [6] and in [8] was inactive. Besides, the Potency in experiment [9] is 3.16 µM (active).

Take `CC1=C2[C@@H]([C@H](C)CC[C@H]2/C=C(\C)C(=O)O)[C@H](O)C1`: the Potency in experiment [1], in [2], in experiment [3], in experiment [4] and in [5] was greater than 92 µM each time.

Take `CN(C)CCCN1c2ccccc2C(C)(C)c2ccccc21`: the Potency in [10] was greater than 11.4 µM; in [9] it was 5.01 µM (active). For the same molecule, the molecule was called inactive in [8].

As to `CC[N+](C)(C)Cc1ccccc1Br`, the result in experiment [6] and in [8] was inactive. The activity change, negative = inhibition was -8.6% in [7] (at 17.2 µM (top of the series)) and -11% in [7] (at 38 µM (top of the series)).

In the case of `O=C(O)CC/C=C\CC[C@H]1[C@@H](N2CCCCC2)[C@@H](O)C[C@@H]1OCc1ccc(-c2ccccc2)cc1`, in experiment [9], the Potency entry was “inactive”.

Turning to `Cc1c(C)c2c(c(C)c1O)CC[C@@](C)(CCC[C@@H](C)CCC[C@@H](C)CCCC(C)C)O2`, the outcome in [6] and in experiment [8] was inactive. The Potency entry in [9] was “inactive”. Moreover, the activity change, negative = inhibition in [7] (at 17.2 µM (top of the series)) is -1.66%.

With `CC(O)CO` (stereo not drawn), the Potency in [1], in experiment [2], in experiment [3], in [4] and in experiment [5] was greater than 92 µM in each case.

Consider `CC(Cc1ccc(O)c(O)c1)C(C)Cc1ccc(O)c(O)c1` (stereo not drawn), for which the outcome in [8] was inactive.

On to `O=CCCCC=O`, for which the Potency in experiment [1], in [2], in experiment [3] and in [4] was greater than 92 µM each time.

With `CCOc1ccc2c(c1)C(C)=CC(C)(C)N2`, the result in experiment [6] and in [8] was inactive. In addition, the Potency in [9] was 5.01 µM (active); in [1] it was greater than 92 µM; in experiment [2] it was greater than 92 µM; in experiment [3], greater than 92 µM; in experiment [4], greater than 92 µM; in experiment [5], greater than 92 µM. Moreover, the activity change, negative = inhibition in experiment [7] (at 17.2 µM (top of the series)) was 4.3%.

Consider `CC(C)(C)NC(=O)[C@@H]1C[C@@H]2CCCC[C@@H]2CN1C[C@@H](O)[C@H](Cc1ccccc1)NC(=O)[C@H](CC(N)=O)NC(=O)c1ccc2ccccc2n1`, for which, in experiment [3], the Potency was 65.4 µM (active).

`CN1Cc2c(N)cccc2C(c2ccccc2)C1` (stereo not drawn): the result in [6] was inactive.

In the case of `COC(=O)CCC(=O)CN`, the outcome in [6] and in experiment [8] was inactive.

Turning to `Nc1ccn([C@H]2CS[C@@H](CO)O2)c(=O)n1`, the Potency in [1], in experiment [2], in experiment [3], in experiment [4] and in experiment [5] was greater than 92 µM each time.

As for `CCCC(=O)O[C@]1(C(=O)COC(C)=O)CC[C@H]2[C@@H]3C[C@H](F)C4=CC(=O)C=C[C@]4(C)[C@@]3(F)[C@@H](O)C[C@@]21C`, the result in experiment [6] and in [8] was inactive. Further, the activity change, negative = inhibition in [7] (at 17.2 µM (top of the series)) is -29.7%.

As to `CCOC(C)=O`, the Potency in experiment [1], in [2], in experiment [3], in experiment [4] and in experiment [5] was greater than 92 µM in each case.

Consider `COc1ccc(CCNC[C@H](O)c2ccc(O)cc2)cc1OC`, for which the result in experiment [6] and in experiment [8] was inactive. In addition, the Potency result in experiment [9] was “inactive”. Moreover, the activity change, negative = inhibition in experiment [7] (at 38 µM (top of the series)) is -28.1%.

For the molecule `CC(C)(C)C(=O)OCOC(=O)[C@@H]1N2C(=O)[C@@H](N=CN3CCCCCC3)[C@H]2SC1(C)C`, the outcome in [6] and in [8] was inactive.

Turning to `O=S(=O)(O)O`, the Potency in experiment [1], in experiment [2], in experiment [3], in experiment [4] and in [5] was greater than 92 µM in each case.

Take `Cc1cc(C(=O)NNCc2ccccc2)no1`: the outcome in experiment [6] and in experiment [8] was inactive. Moreover, the Potency in experiment [9] was 12.6 µM (active). The activity change, negative = inhibition in [7] (at 17.2 µM (top of the series)) is 11.8%.

In the case of `O=C(O)CCC(=O)C(=O)O`, the Potency in experiment [10] is greater than 11.4 µM; in [1] it was greater than 92 µM; in [2], greater than 92 µM; in experiment [3], greater than 92 µM; in [4], greater than 92 µM; in experiment [5], greater than 92 µM. Moreover, the outcome in experiment [6] and in [8] was inactive. Also, the activity change, negative = inhibition in experiment [9] is -11.7% [at 11.4 µM]; in experiment [7] (at 7.69 µM (top of the series)), 15.2%.

As to `CC1=C(/C=C/C(C)=C/C=C/C(C)=C/CO)C(C)(C)CCC1`, the Potency in experiment [1], in [2], in experiment [3] and in experiment [4] was greater than 92 µM throughout.

For the molecule `C[C@@H]1C[C@H]2[C@@H]3CCC4=CC(=O)C=C[C@]4(C)[C@@]3(F)[C@@H](O)C[C@]2(C)[C@@]1(O)C(=O)COP(=O)(O)O`, the outcome in [6] and in [8] was inactive.

For the molecule `C[C@]12C=CC(=O)C=C1CC[C@@H]1[C@@H]2[C@@H](O)C[C@@]2(C)[C@H]1CC[C@]2(O)C(=O)COC(=O)CCC(=O)O`, the outcome in experiment [6] and in [8] was inactive. Further, the activity change, negative = inhibition in experiment [7] (at 17.2 µM (top of the series)) was 20.1%.
